ELG1 genotox = inducers of genotoxicity in HEK293T ELG1-luciferase cells; HEK293T ELG1-luciferase reporter, luminescence, 16 h; Potency, µM (top dose mostly 46 µM), for inactives: at the highest dose activity change, positive = activation, actives largely listed as activators; 330,000 tested, 1.3% active; AID 504466; further: % of control where 0% means no effect; nearly all actives have a fitted effect of over 60% in size
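Quantitative HTS format in 1536-well plates. HEK293T ELG1-luciferase reporter cells receive test compound and are incubated 16 hr at 37 °C, 5% CO2; ONE-Glo added, 30 min room temperature, then luminescence read.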
ELG1 repair inh = inhibitors of ELG1-dependent DNA repair in HEK293T cells. HEK293T ELG1-luciferase reporter, luminescence, 16 h; DNA damage induced by 5-fluorouridine. Potency, µM (top dose mostly 46.1 µM), without a hit: at the highest dose activity change, negative = inhibition, hits mostly inhibitors. 330,000 tested, 2.3% active. AID 504467; further: on the % scale 0 is the no-effect control and ±100 the full control effect; nearly all actives have a fitted effect of over 55% in size
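Step one: seed 2,000 cells per well. Step two: pin-transfer compound or DMSO alongside 5-fluorouridine. Step three: incubate 16 hr, 37 °C, 5% CO2. Step four: add ONE-Glo, wait 30 min, read luminescence.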
Rab9 prom act = activators of Rab9 promoter | AID 485297 | Potency, µM (titrated, usually from 9.22 µM), for inactives: at the top dose activation, negative = inhibition, usual class: activators | Huh7 Rab9 promoter-luciferase reporter, luminescence, 24 h | 320,000 tested, 2.8% active; further: % of control where 0% means no effect; nearly all actives have a fitted effect of over 60% in size
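Measured in stably transfected Huh7 cells bearing a Rab9 promoter–luciferase construct: 24 h compound treatment at 37 °C, followed by luminescence detection.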
SMN2 splice up = increases expression of the SMN2 splice variant; Potency, µM (titrated, usually from 46.1 µM), for the others: at the highest dose activity change, positive = activation, actives largely listed as activators; HEK293 SMN2-luciferase splicing reporter, luminescence, 30-36 h; 210,000 tested, 2.8% active; AID 1458; further: % of control where 0% means no effect; nearly all actives have a fitted effect of over 55% in size
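qHTS luciferase splicing reporter: luminescence rises when SMN2 exon 7 is included in transfected HEK293 cells. Compound exposure lasted 30-36 h at 37C, with 4.5 mM final sodium butyrate as control, followed by a ONE-Glo read.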
FLuc modulator = inhibits or activates purified firefly luciferase, miR-21 counter-screen; P08659; purified FLuc, Km substrates, luminescence inhibition; Potency, µM (doses to about 57.5 µM), for the others: at the top dose activity change, negative = inhibition, most hits filed as inhibitors; 360,000 tested, 6.9% active;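 further: plate controls were vehicle for no effect and reference inhibitor for full effect; nearly all actives have a fitted effect of over 55% in size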
Target sequence (P08659 whole entry, looked up): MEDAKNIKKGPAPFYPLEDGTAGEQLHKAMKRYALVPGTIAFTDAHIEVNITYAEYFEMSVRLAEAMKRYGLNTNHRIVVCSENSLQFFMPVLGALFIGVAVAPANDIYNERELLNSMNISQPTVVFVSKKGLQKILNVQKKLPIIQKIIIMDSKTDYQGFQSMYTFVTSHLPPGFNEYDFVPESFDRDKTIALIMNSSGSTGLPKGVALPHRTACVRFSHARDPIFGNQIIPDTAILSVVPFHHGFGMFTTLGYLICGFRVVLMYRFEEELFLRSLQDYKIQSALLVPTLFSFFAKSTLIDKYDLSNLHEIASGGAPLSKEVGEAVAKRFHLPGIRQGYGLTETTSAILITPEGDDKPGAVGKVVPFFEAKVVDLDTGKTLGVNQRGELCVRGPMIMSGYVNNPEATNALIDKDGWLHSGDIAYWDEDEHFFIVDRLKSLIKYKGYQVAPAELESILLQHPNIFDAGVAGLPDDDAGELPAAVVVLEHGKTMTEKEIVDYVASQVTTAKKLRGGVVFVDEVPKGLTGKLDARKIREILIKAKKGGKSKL
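Purified P. pyralis luciferase, 10 nM final, with Km-level 10 uM D-luciferin and 10 uM ATP in 50 mM Tris acetate pH 7.5, 10 mM Mg acetate, 0.01% Tween-20, 0.05% BSA; 6-point qHTS titration about 60 µM downward; luminescence read.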
NPC1 prom act = activators of NPC1 promoter | Potency, µM (highest dose often 9.22 µM), inactives show top-dose activation, most hits filed as activators | Huh7 NPC1 promoter luciferase reporter, 24 h | 320,000 tested, 2.4% active | AID 485313; further: % of control where 0% means no effect; nearly all actives have a fitted effect of over 60% in size
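Cells: Huh7 expressing luciferase under the NPC1 promoter, 1500/well. Seeded 2 h, compound added, incubated 24 h at 37 °C. Luciferase reagent, 10 min ambient, then luminescence.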
Active calls of the source: *; [ ] = remark or other dose. Rows were chosen to be rich in hits. Some 9.3% of all compounds tested hit in one or more screens of this group. The call rests on the fitted dose curve; in most records, active means well fitted curve in the direction sought with a large enough effect; inconclusive means small, poorly fitted or top-dose-only effect, or another doubt; inactive means no such curve, though single readings can be large; an effect the other way counts as inactive or inconclusive. Potency means the concentration at half of the fitted maximal effect.

`Cc1cccc(NC(=O)/C(C#N)=C/c2ccc(C)o2)c1` gave SMN2 splice up 13µM* and FLuc modulator 9.5µM*.
O=C(CN1C(=O)COc2ccc(S(=O)(=O)N3CCCC3)cc21)N1CCN(c2ccccc2F)CC1 was read as SMN2 splice up 3% and FLuc modulator -2%.
`O=C(Nc1ccc(C(=O)c2ccccc2)cc1)c1ccccc1` gave ELG1 genotox inconclusive, ELG1 repair inh inconclusive, Rab9 prom act 2µM*, FLuc modulator 11µM* and NPC1 prom act 3.5µM*.
For C=CCOc1ccccc1CNc1ccc2c(c1)OCCO2 the results were ELG1 genotox inconclusive, ELG1 repair inh inconclusive, Rab9 prom act inconclusive, SMN2 splice up -29%, FLuc modulator 0.85µM* and NPC1 prom act inconclusive.
CCOc1ccccc1N1CC(C(=O)Nc2ccc(S(=O)(=O)N3CCCCC3)cc2)CC1=O (centres undefined) was read as ELG1 genotox -8%, ELG1 repair inh -17%, Rab9 prom act -3%, FLuc modulator 0% and NPC1 prom act -5%.
For O=C(COc1ccc(F)cc1)N1CCC(c2ccccc2)C1 (centres undefined) the results were ELG1 genotox inconclusive, ELG1 repair inh inconclusive, Rab9 prom act inconclusive, SMN2 splice up 13µM*, FLuc modulator 19µM* and NPC1 prom act 29%.
CCc1ccc(NC(=O)c2n[nH]c(=O)c3ccccc23)cc1 was read as ELG1 genotox inconclusive, ELG1 repair inh inconclusive, Rab9 prom act 2.5µM*, FLuc modulator inconclusive and NPC1 prom act 3.2µM*.
Screening CCOc1ccc(C2NC(=O)C(C#N)=C(S)N2c2ccc(C)cc2)cc1OC (centres undefined) returned ELG1 genotox 12%, ELG1 repair inh 0%, Rab9 prom act -1%, SMN2 splice up -13%, FLuc modulator 17µM* and NPC1 prom act -2%.
Screening Cc1c(CCC(=O)O)c(=O)oc2cc(OCc3ccccc3F)ccc12 returned ELG1 genotox 4%, ELG1 repair inh 2%, Rab9 prom act 1%, FLuc modulator 27µM* and NPC1 prom act 10%.
O=C(NCC1(O)CCCCC1)C1CCC(=O)N(CCc2ccccc2)C1 (centres undefined) was read as ELG1 genotox 0%, ELG1 repair inh 8%, Rab9 prom act -7%, FLuc modulator 0% and NPC1 prom act -4%.
COc1ccccc1CNC(=O)C1CCCN(S(=O)(=O)c2ccc3c(c2)oc(=O)n3C)C1 (centres undefined) was read as SMN2 splice up -15% and FLuc modulator -1%.
CCc1ccccc1N1C(=O)N(CC(=O)c2ccc(Cl)cc2)c2ccccc2S1(=O)=O was read as FLuc modulator 0%.
COc1ccc(NC(=O)N(Cc2cc3cc(C)ccc3[nH]c2=O)CC2CCCO2)cc1 (centres undefined) was read as ELG1 genotox -4%, ELG1 repair inh inconclusive, Rab9 prom act -6%, FLuc modulator 2% and NPC1 prom act 3%.
Screening COc1cc(NC(=O)c2nccnc2N)cc(C(=O)Nc2cccc(C(F)(F)F)c2)c1 returned ELG1 genotox 6%, ELG1 repair inh 0%, Rab9 prom act -6%, FLuc modulator 11µM* and NPC1 prom act -3%.
Screening CCc1ccc(OCCCC(=O)NCc2ccccc2)cc1 returned ELG1 genotox 2%, ELG1 repair inh -5%, Rab9 prom act 0%, SMN2 splice up 9%, FLuc modulator -16% and NPC1 prom act -2%.
For CCNC(=S)NNC(=O)c1cc(C2CC2)nc2ccccc12 the results were ELG1 genotox -1%, ELG1 repair inh 5%, Rab9 prom act 2%, SMN2 splice up -1%, FLuc modulator 12µM* and NPC1 prom act -1%.
`Cc1c(C(=O)Nc2ccc(Cl)cn2)oc2ccccc12` gave ELG1 genotox inconclusive, ELG1 repair inh inconclusive, Rab9 prom act 21%, SMN2 splice up inconclusive, FLuc modulator -6% and NPC1 prom act 28%.
CN(C)C(=O)/C=C\c1cn(-c2ccccc2)nc1-c1ccc2c(c1)OCCO2 was read as ELG1 genotox -13%, ELG1 repair inh 16µM*, Rab9 prom act -11%, SMN2 splice up -22%, FLuc modulator -12% and NPC1 prom act -6%.
`O=C(NCCOc1ccccc1F)c1cc(F)c(F)cc1Cl` gave ELG1 genotox inconclusive, ELG1 repair inh inconclusive, Rab9 prom act 1.4µM*, SMN2 splice up 2µM*, FLuc modulator 3µM* and NPC1 prom act 0.71µM*.
`COc1ccc2c(c1)O[C@@H](c1cccc(C(F)(F)F)c1)[C@H](OC(=O)NCCOc1ccccc1)C2=O` gave SMN2 splice up -1%.
`CSc1nc(-c2ccccc2)nc(C(C)C)n1` gave ELG1 genotox 0%, ELG1 repair inh inconclusive, Rab9 prom act -3%, FLuc modulator -2% and NPC1 prom act -5%.
`COc1ccc(N2CC(C(=O)N[C@@H](C)C(=O)NC3CCCCC3)CC2=O)cc1` (some centres undefined) gave ELG1 genotox 1%, ELG1 repair inh 21%, Rab9 prom act -6%, FLuc modulator 1% and NPC1 prom act -4%.
O=C(COC(=O)c1cnccn1)Nc1ccc2c(c1)OCO2 was read as ELG1 genotox -1%, ELG1 repair inh 13%, Rab9 prom act 0%, SMN2 splice up -14%, FLuc modulator 0% and NPC1 prom act 0%.
`COC(=O)c1cccc(NC(=O)N(C)CCc2c(C)nn(C)c2C)c1` gave FLuc modulator -9%.
Screening COCCNC(=O)CSc1nc(-c2ccc(C)cc2)nc2c1c(=O)n(C)c(=O)n2C returned FLuc modulator 0%.
For O=C(NCc1ccc(Cl)cc1)N1CCN(Cc2ccccc2)CC1 the results were ELG1 genotox -13%, ELG1 repair inh inconclusive, Rab9 prom act 0%, FLuc modulator 1% and NPC1 prom act -2%.
For COc1ccc(Cl)cc1NC(=O)c1ccco1 the results were ELG1 genotox -1%, ELG1 repair inh 5%, Rab9 prom act 9%, SMN2 splice up 21%, FLuc modulator 3% and NPC1 prom act 16%.
Screening Cc1cccc(Nc2nc(-c3ccc(O)c(O)c3)cs2)n1 returned ELG1 genotox inconclusive, ELG1 repair inh inconclusive, Rab9 prom act -2%, FLuc modulator 21µM* and NPC1 prom act -9%.
